{"source": "PubChem BioAssay AID1376", "about": "(SRMLSC, 2008)", "note": "“And” between values parts separate entries of the source, which are not always exact repeats. Identical values can stand only once. Among all 220,000 compounds or so, about 530 (0.24%) were called active. The full list was thinned out, with actives kept by preference. Entries with a potency or affinity are not part of this list. Values without a mark were called inactive. No stated cut-off is given here; in the data, active means inhibition above about 13%; inconclusive means no clear call, values can overlap the other calls; inactive means below that."}
{"target": "Bifunctional protein GlmU (Mycobacterium tuberculosis (strain ATCC 25618 / H37Rv)) (UniProt P9WMN3)", "sequence (P9WMN3 whole entry, looked up)": "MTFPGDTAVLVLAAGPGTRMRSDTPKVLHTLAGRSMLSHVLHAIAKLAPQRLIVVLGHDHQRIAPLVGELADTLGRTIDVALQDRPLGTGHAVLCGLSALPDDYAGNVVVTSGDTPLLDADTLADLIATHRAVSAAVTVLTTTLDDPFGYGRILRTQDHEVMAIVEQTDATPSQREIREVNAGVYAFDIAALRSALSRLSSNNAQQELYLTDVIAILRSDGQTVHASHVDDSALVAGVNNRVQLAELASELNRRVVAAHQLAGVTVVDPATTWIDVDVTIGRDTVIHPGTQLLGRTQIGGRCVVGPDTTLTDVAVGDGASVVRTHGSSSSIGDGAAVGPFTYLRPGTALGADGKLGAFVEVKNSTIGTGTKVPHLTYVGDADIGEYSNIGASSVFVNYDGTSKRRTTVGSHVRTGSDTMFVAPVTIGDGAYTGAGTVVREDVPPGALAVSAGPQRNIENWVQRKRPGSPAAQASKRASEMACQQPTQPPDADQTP", "test": "inhibition of mycobacterial GlmU enzyme – biochemical, glucosamine-1-phosphate acetyltransferase (AID 1376);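 further: 0% = complete reaction with vehicle and 100% = reaction without substrate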", "details": "M. tuberculosis GlmU acetyltransferase enzyme assay; hits give high values;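 tested at 30 µM in the primary screen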"}
{"molecule": "COc1ccc(OC)c(NC=C2C(=O)OC3(CCCCC3)OC2=O)c1", "inhibition": "2.73%"}
{"molecule": "Nc1nc(N)c(N=Nc2ccc(C(=O)O)cc2)c(N)n1", "inhibition": "13.1% (active)"}
{"molecule": "COc1ccc2c(c1)CCc1c(C(=O)N3CCCCCC3)noc1-2", "inhibition": "0.33%"}
{"molecule": "Cc1ccc2c(c1)cc(CN(Cc1cccs1)C(=O)c1ccco1)c1nnnn12", "inhibition": "-1.3%"}
{"molecule": "O=C(CC1Sc2ccccc2NC1=O)Nc1cccc(C(=O)O)c1", "note": "(centres undefined)", "inhibition": "-2.21%"}
{"molecule": "Cc1cc(C)n(-c2ccc(Oc3ccccc3)c(S(=O)(=O)O)c2)n1", "inhibition": "12.6%"}
{"molecule": "O=C(CCN1C(=O)c2ccccc2C1=O)NC(=S)Nc1ccccc1", "inhibition": "2.69%"}
{"molecule": "Cn1c(SCC(=O)N/N=C/C=C\\c2ccco2)nc2ccccc21", "inhibition": "-4.83%"}
{"molecule": "C/C(=N\\NC(=O)c1nn(C)c(C)c1Br)c1cccc(NC(=O)c2ccc(F)cc2)c1", "inhibition": "-3.49%"}
{"molecule": "CCC(C)C1NC(=S)N(C2CCCCC2)C1=O", "note": "(centres undefined)", "inhibition": "15.5% (active)"}
{"molecule": "O=C(O)c1cc2sccc2s1", "inhibition": "1.23%"}
{"molecule": "COc1ccccc1CNC(=O)CCS(=O)(=O)c1ccc2c(c1)CCCN2C(C)=O", "inhibition": "15.2% (active)"}
{"molecule": "Cc1n[nH]c(=O)nc1N/N=C/c1ccc(O)c([N+](=O)[O-])c1", "inhibition": "5.79%"}
{"molecule": "N=C1/C(=C\\c2ccc(SCc3ccco3)o2)C(=O)N=C2SC=NN12", "inhibition": "8.44%"}
{"molecule": "O=C(Nc1nnc(-c2ccccc2)o1)NC1CCCCC1", "inhibition": "0.77%"}
{"molecule": "Cc1noc(NS(=O)(=O)c2ccc(N/C=C\\C(=O)c3ccccc3)cc2)c1C", "inhibition": "1.37%"}
{"molecule": "CC(C)(C)N1C(=O)c2ccccc2NC(=O)N1Cc1ccccc1", "inhibition": "-6.09%"}
{"molecule": "Oc1cccc(/C=N/N(Cc2ccccc2)c2ccccc2)c1", "inhibition": "-0.56%"}
{"molecule": "O=C(Nc1ccccc1N1CCOCC1)c1ccc(Cl)c(S(=O)(=O)NCc2ccco2)c1", "inhibition": "0.84%"}
{"molecule": "CC(=O)Nc1ccc(OCC(O)CN2CCN(c3cccc(Cl)c3)CC2)cc1", "note": "(centres undefined)", "inhibition": "-0.54%"}
{"molecule": "CC(C)N1CCc2c(sc(NC(=O)c3nc4ccccc4s3)c2C(N)=O)C1", "inhibition": "13.7% (active)"}
{"molecule": "COc1cc(/C=C2/SC(=Nc3ccc(O)cc3)NC2=O)ccc1O", "inhibition": "35.3%"}
{"molecule": "COCc1cc(C)nc(SCC(=O)Nc2cccc3cccnc23)c1C#N", "inhibition": "15.1% (active)"}
{"molecule": "Cc1nc(NC(=O)COc2ccccc2)sc1C(=O)Nc1ccccc1", "inhibition": "6.13%"}
{"molecule": "CCOc1ccc(C(=O)NCC(=O)OCC(=O)Nc2ccc(C)c(S(=O)(=O)N(C)C)c2)cc1", "inhibition": "-3.11%"}
{"molecule": "O=C(O)CSc1nc2ccccc2s1", "inhibition": "-6.75% and -0.54%"}
{"molecule": "CCOc1ccc(-c2cc3cc(OC)c(OC)cc3c(C)n2)cc1", "inhibition": "-1.9%"}
{"molecule": "CCOc1ccc(NC(=O)Nc2cc(C(C)C)c(O)cc2C)cc1", "inhibition": "1.34%"}
{"molecule": "CC1=C(C(=O)Nc2ccccn2)C(c2ccc(Br)cc2)NC(=S)N1", "note": "(centres undefined)", "inhibition": "14.3% (active)"}
{"molecule": "CC1CCN(CCc2nc3cc(NC(=O)Nc4ccccc4)ccc3n2C)CC1", "inhibition": "-2.61%"}
{"molecule": "COc1ccc(N=C2NC(=O)/C(=C\\C=C\\c3ccco3)S2)cc1", "inhibition": "8.93%"}
{"molecule": "COc1cc2c(cc1OC)C(SC)=NC1(CCCC1)C2", "inhibition": "2.45%"}
{"molecule": "COC(=O)CN(c1nc(C)c(Br)c(OC)n1)S(=O)(=O)c1ccc(C)cc1", "inhibition": "1.24%"}
{"molecule": "O=C(NC(Oc1ccccc1)C(Cl)(Cl)Cl)c1ccccc1", "note": "(centres undefined)", "inhibition": "2.49%"}
{"molecule": "NC(=O)c1ccccc1NC(=O)Nc1cccc(Cl)c1", "inhibition": "14.1% (active)"}
{"molecule": "CCOC(=O)C1(C)C=C(Nc2ccc(O)cc2)C(=O)N1c1ccc(O)cc1", "note": "(centres undefined)", "inhibition": "9.21%"}
{"molecule": "Cc1ccc(/C=N/Nc2ccc(C(=O)O)cc2)o1", "inhibition": "0.55%"}
{"molecule": "COc1ccccc1NC1=C(Cl)C(=O)N(c2ccccc2)C1=O", "inhibition": "1.83%"}
{"molecule": "CCc1ccc(C(=O)N/N=C/c2cccc3ccccc23)nc1", "inhibition": "-1.08%"}
{"molecule": "Cc1cc(C)n2ncc(C(=O)Nc3ccc4c(c3)OCO4)c2n1", "inhibition": "1.37%"}
{"molecule": "CCCCOc1ccc(NC2=NC3(CCCCC3)N=C(N)N2)cc1", "inhibition": "-13.7%"}
{"molecule": "Cc1nc2c(c(=O)[nH]1)C(c1ccccc1Cl)c1c(c3ccccc3oc1=O)O2", "note": "(centres undefined)", "inhibition": "2.13%"}
{"molecule": "COc1ccc(CCn2c3c(c(=O)[nH]c2=O)C(NC(=O)c2cccs2)(C(F)(F)F)C(=O)N3)cc1OC", "note": "(centres undefined)", "inhibition": "13.3% (active)"}
{"molecule": "COc1ccc(Nc2ccccc2C(=O)O)cc1", "inhibition": "-1.06%"}
{"molecule": "CCOC(=O)C1=C(C)Nc2nc3ccccc3n2C1c1ccc(O)cc1", "note": "(centres undefined)", "inhibition": "6.95%"}
{"molecule": "COc1ccc(F)cc1S(=O)(=O)Nc1ccc2c(c1)OCCO2", "inhibition": "2.41%"}
{"molecule": "CC(C)Cn1c(-c2csc(C(C)C)c2)n[nH]c1=S", "inhibition": "-2.74%"}
{"molecule": "CC(=O)Nc1ccc(NC(=O)CCCSc2nc3ccccc3[nH]2)cc1", "inhibition": "-7.79%"}
{"molecule": "CC(NC(=O)c1ccco1)C1COc2ccccc2O1", "note": "(centres undefined)", "inhibition": "1.62%"}
{"molecule": "CC(C)CNC(=O)C1Nc2ccccc2C2C=CCC12", "note": "(centres undefined)", "inhibition": "0.47%"}
{"molecule": "Cc1ccc(NC(=O)COC(=O)Cn2cnc3ccccc32)c([N+](=O)[O-])c1", "inhibition": "-0.59%"}
{"molecule": "NC(=O)c1ccc(/C(N)=N/S(=O)(=O)c2cc(C(F)(F)F)cc(C(F)(F)F)c2)cc1", "inhibition": "2.05%"}
{"molecule": "Cc1cccc(N=C2NC(=O)/C(=C/C=C/c3ccco3)S2)c1C", "inhibition": "-4.23%"}
{"molecule": "O=C1N=C(N2CCOCC2)S/C1=C1\\C(=O)N(Cc2ccccc2)c2ccccc21", "inhibition": "0.6%"}
{"molecule": "O=C(Cc1ccccc1[N+](=O)[O-])Nc1ccc2c(c1)OCO2", "inhibition": "0.87%"}
{"molecule": "O=C(NC(=S)NNC(=O)c1ccccc1F)c1cccnc1", "inhibition": "3.92%"}
{"molecule": "CSC1=NCCN1C(=O)c1c(-c2ccccc2Cl)noc1C", "inhibition": "-1.36%"}
{"molecule": "O=c1/c(=C\\c2ccc(O)cc2)sc2n1C(c1ccccc1)C(c1ccccc1)=NN=2", "note": "(centres undefined)", "inhibition": "15.3% (active)"}
{"molecule": "COc1cccc2c1OC1(C)CC2NC(=O)N1", "note": "(centres undefined)", "inhibition": "7.2%"}
